Data on 13 compounds can be found in PubChem BioAssay (NCATS).

The nature of assay [1]: qHTS of pediatric cancer cell lines to identify multiple opportunities for drug repurposing: Confirmatory screen for SK-N-MC cells (AID 1347111).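 Also: cells exposed to compound for 48 h before the readout; nearly all actives have a fitted effect of over 70% in size.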 Also: potency is read from the fitted curve at half-maximal effect.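 As to activity change, negative = cytotoxic: plate controls were DMSO for no effect and bortezomib for full effect.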 The procedure, abridged:
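Metabolically active cells were quantified by ATP-dependent luminescence (CellTiter-Glo, 15 min at room temperature) following 48 h treatment. Cells had been plated at 500-1,000 per well and settled for 5 h beforehand.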

Assay [2] is described as follows: qHTS of pediatric cancer cell lines to identify multiple opportunities for drug repurposing: Confirmatory screen for BT-12 cells (AID 1347112). Also: nearly all actives have a fitted effect of over 55% in size. Also: potency is read from the fitted curve at half-maximal effect. As to activity change, negative = cytotoxic: % is scaled to controls: 0 for no effect and ±100 for the full control effect. A digest of the protocol: (§1)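 Cells (500-1,000/well) in growth media were settled 5 h at 37 degrees C, then given compounds for 48 h. Viability was read as CellTiter-Glo luminescence. Primary runs used MIPE at 11 points (0.78 nM-46 µM) and NPC at 8 points (0.59 nM-46 µM); follow-ups used 11 points.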

Assay [3] is described as follows: qHTS of pediatric cancer cell lines to identify multiple opportunities for drug repurposing: Confirmatory screen for LAN-5 cells (AID 1347113). Also: nearly all actives have a fitted effect of over 65% in size. Also: potency is read from the fitted curve at half-maximal effect. As to activity change, negative = cytotoxicity: % is scaled to controls: 0 for no effect and ±100 for the full control effect. The procedure, abridged:
as §1
In general terms: In qHTS, concentration-response curves come from the screen itself.

Assay [4] in a line: qHTS of pediatric cancer cell lines to identify multiple opportunities for drug repurposing: Confirmatory screen for DAOY cells (AID 1347114). Also: % is scaled to controls: 0 for no effect and ±100 for the full control effect; nearly all actives have a fitted effect of over 65% in size. The procedure, abridged: (§2)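 Viability measured as metabolically active cells via CellTiter-Glo luminescence following 48 hours of compound exposure, 11-point dilutions in confirmatory testing. 500-1,000 cells/well plated 5 hours before dosing; controls were DMSO and 2.3 µM bortezomib.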

A short description of assay [5]: qHTS of pediatric cancer cell lines to identify multiple opportunities for drug repurposing: Confirmatory screen for NB-EBc1 cells (AID 1347115).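 Also: cells exposed to compound for 48 h before the viability read; nearly all actives have a fitted effect of over 45% in size.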 Also: potency is read from the fitted curve at half-maximal effect. As to activity change, negative = cytotoxic: % is scaled to controls: 0 for no effect and ±100 for the full control effect. The procedure, abridged: as §1
Assay [6] can be described thus: qHTS of pediatric cancer cell lines to identify multiple opportunities for drug repurposing: Confirmatory screen for SJ-GBM2 cells (AID 1347116). Also: nearly all actives have a fitted effect of over 60% in size. Also: potency is read from the fitted curve at half-maximal effect.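 As to activity change, negative = cytotoxic: plate controls were DMSO for no effect and bortezomib for full effect.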 The procedure, abridged:
as §2

The nature of assay [7]: qHTS of pediatric cancer cell lines to identify multiple opportunities for drug repurposing: Confirmatory screen for TC32 cells (AID 1347118).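 Also: cells exposed to compound for 48 h before the read; nearly all actives have a fitted effect of over 65% in size.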 Also: potency is read from the fitted curve at half-maximal effect. A digest of the protocol: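 qHTS, TC32, 48 h drug treatment, CellTiter-Glo luminescence as a proxy for metabolically active cells; primary top concentration 46 µM (MIPE 11-pt, NPC 8-pt); confirmatory 11-pt.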
Assay [8] is described as follows: qHTS of pediatric cancer cell lines to identify multiple opportunities for drug repurposing: Confirmatory screen for U-2 OS cells (AID 1347122). Also: nearly all actives have a fitted effect of over 65% in size.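 As to activity change, negative = cytotoxicity: plate controls were DMSO for no effect and bortezomib for full effect.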 The conditions noted are these: outcome: dose series up to 45.9 µM. A digest of the protocol: as §1
A short description of assay [9]: qHTS of pediatric cancer cell lines to identify multiple opportunities for drug repurposing: Confirmatory screen for RD cells (AID 1347124). Also: potency is read from the fitted curve at half-maximal effect. As to activity change, negative = cytotoxic: % is scaled to controls: 0 for no effect and ±100 for the full control effect. The procedure, abridged: as §1
A short description of assay [10]: qHTS of pediatric cancer cell lines to identify multiple opportunities for drug repurposing: Confirmatory screen for Rh18 cells (AID 1347125). Also: % is scaled to controls: 0 for no effect and ±100 for the full control effect; nearly all actives have a fitted effect of over 55% in size. A digest of the protocol:
as §1

A short description of assay [11]: qHTS of pediatric cancer cell lines to identify multiple opportunities for drug repurposing: Confirmatory screen for Rh30 cells (AID 1347126). Also: % is scaled to controls: 0 for no effect and ±100 for the full control effect; nearly all actives have a fitted effect of over 55% in size. A digest of the protocol:
as §1

Assay [12] is described as follows: qHTS of pediatric cancer cell lines to identify multiple opportunities for drug repurposing: Confirmatory screen for BT-37 cells (AID 1347117). Also: nearly all actives have a fitted effect of over 55% in size. Also: potency is read from the fitted curve at half-maximal effect.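 As to activity change, negative = cytotoxic: plate controls were DMSO for no effect and bortezomib for full effect.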 The procedure, abridged: as §1
A short description of assay [13]: qHTS of pediatric cancer cell lines to identify multiple opportunities for drug repurposing: Confirmatory screen for MG 63 (6-TG R) cells (AID 1347119). Also: nearly all actives have a fitted effect of over 55% in size. Also: potency is read from the fitted curve at half-maximal effect.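 As to activity change, negative = cytotoxicity: plate controls were DMSO neutral control for no effect and bortezomib for full effect.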 The procedure, abridged: as §1
A short description of assay [14]: qHTS of pediatric cancer cell lines to identify multiple opportunities for drug repurposing: Confirmatory screen for control Hh wild type fibroblast cells (AID 1347121).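 Also: plate controls were DMSO for no effect and bortezomib for full effect; nearly all actives have a fitted effect of over 70% in size.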 The procedure, abridged: as §1
Assay [15] is described as follows: qHTS of pediatric cancer cell lines to identify multiple opportunities for drug repurposing: Confirmatory screen for Rh41 cells (AID 1347123).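 Also: 48 h compound exposure; plate controls were DMSO for no effect and bortezomib for full effect; nearly all actives have a fitted effect of over 60% in size.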 The procedure, abridged: as §1
Assay [16] is described as follows: qHTS of pediatric cancer cell lines to identify multiple opportunities for drug repurposing: Confirmatory screen for OHS-50 cells (AID 1347128). A digest of the protocol:
as §1

Assay [17] can be described thus: qHTS of pediatric cancer cell lines to identify multiple opportunities for drug repurposing: Confirmatory screen for SK-N-SH cells (AID 1347129).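 Also: cells exposed to compound for 48 h before viability read; plate controls were DMSO for no effect and bortezomib control for full effect; nearly all actives have a fitted effect of over 60% in size.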 A digest of the protocol:
as §1

Assay [18] can be described thus: qHTS of pediatric cancer cell lines to identify multiple opportunities for drug repurposing: Confirmatory screen for Saos-2 cells (AID 1347127).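 Also: plate controls were DMSO for no effect and bortezomib for full effect; nearly all actives have a fitted effect of over 60% in size.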 A digest of the protocol: as §1
Assay [19] has as its target Furin (Homo sapiens) (UniProt P09958). Briefly: Furin counterscreen qHTS for Zika virus inhibitors (AID 1347149). Also: nearly all actives have a fitted effect of over 70% in size. Also: potency is read from the fitted curve at half-maximal effect. The procedure, abridged:
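Counterscreen measures cleavage of 2 microM BOC-RVRR-AMC, below its ~15 microM Km, by 5 nM full-length human furin at pH 7.0 after a 15-min compound preincubation. Inhibition derives from the 15-min fluorescence increase at 37C.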
A general note: The purpose of a counterscreen is to sort out artefacts and off-target activity.

Assay [20] addresses N-terminal Xaa-Pro-Lys N-methyltransferase 1 (Homo sapiens) (UniProt Q9BV86). Briefly: qHTS Assay for Inhibitors of N-terminal methyltransferase 1 (NTMT1): LOPAC validation of the NTMT1 SAHH-coupled ThioGlo3 Assay (AID 1347143).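 Also: SAH from peptide methylation measured as thiol fluorescence via SAHH coupling and ThioGlo3; nearly all actives have a fitted effect of over 70% in size.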 Also: potency is read from the fitted curve at half-maximal effect. A digest of the protocol: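 In this qHTS pilot against the LOPAC set, 125nM NTMT1 met compounds tested at multiple concentrations, and fluorescence was normalized to background.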

“And” between values parts separate entries of the source, which are not always exact repeats. Identical values can stand only once. Results filed as inconclusive are left out. A number with no mark means an inactive call. The source made the active and inactive calls. Calls follow the shape of the dose curve; as a rule, active = well fitted curve in the direction sought with a large enough effect; inconclusive = small, poorly fitted or top-dose-only effect, or another doubt; inactive = no such curve, though single readings can be large; an effect the other way counts as inactive or inconclusive.

Chain of Furin (Homo sapiens) (P09958 whole entry, looked up): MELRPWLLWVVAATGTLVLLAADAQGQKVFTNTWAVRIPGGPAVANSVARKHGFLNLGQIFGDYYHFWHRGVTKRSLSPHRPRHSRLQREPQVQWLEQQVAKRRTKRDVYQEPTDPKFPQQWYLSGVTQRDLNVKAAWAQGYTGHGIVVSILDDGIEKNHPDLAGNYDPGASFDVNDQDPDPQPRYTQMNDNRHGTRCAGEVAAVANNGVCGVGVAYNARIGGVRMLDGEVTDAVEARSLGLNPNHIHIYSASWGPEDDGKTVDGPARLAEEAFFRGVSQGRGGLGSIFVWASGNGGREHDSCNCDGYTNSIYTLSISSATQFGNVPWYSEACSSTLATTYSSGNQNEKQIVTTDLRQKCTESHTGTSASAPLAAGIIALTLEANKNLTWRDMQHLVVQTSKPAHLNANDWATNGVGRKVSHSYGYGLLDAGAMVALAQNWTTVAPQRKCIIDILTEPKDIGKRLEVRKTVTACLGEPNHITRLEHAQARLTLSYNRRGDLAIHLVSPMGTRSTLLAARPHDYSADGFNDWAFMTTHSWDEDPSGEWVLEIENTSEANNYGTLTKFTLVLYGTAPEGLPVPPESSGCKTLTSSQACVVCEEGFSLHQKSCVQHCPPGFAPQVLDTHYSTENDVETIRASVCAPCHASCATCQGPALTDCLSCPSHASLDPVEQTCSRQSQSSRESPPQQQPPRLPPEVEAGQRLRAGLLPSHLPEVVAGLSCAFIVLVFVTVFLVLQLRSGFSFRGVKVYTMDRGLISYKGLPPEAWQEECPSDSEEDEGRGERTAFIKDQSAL
Chain of N-terminal Xaa-Pro-Lys N-methyltransferase 1 (Homo sapiens) (Q9BV86 whole entry, looked up): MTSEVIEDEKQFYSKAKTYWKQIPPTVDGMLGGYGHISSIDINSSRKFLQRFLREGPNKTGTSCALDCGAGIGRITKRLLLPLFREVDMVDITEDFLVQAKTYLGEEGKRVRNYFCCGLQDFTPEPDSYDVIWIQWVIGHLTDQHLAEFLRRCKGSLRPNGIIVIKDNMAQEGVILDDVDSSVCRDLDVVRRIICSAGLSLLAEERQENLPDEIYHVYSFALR

As for `Cc1ccc2nc(N)[nH]c(=O)c2c1Sc1ccncc1`, the Potency is 2.08 µM (active) in [1], 11.7 µM (active) in [5] and 3.29 µM (active) in assay [7]. Besides, the Potency entry in assay [2], in assay [3], in [6] and in [9] was “inactive” each time. For the same compound, the call in [4], in assay [8], in [10] and in [11] was inactive.

In the case of `C[C@@H]1C[C@H]2[C@@H]3C[C@H](F)C4=CC(=O)C=C[C@]4(C)[C@@]3(F)[C@@H](O)C[C@]2(C)[C@@]1(O)C(=O)CO`, the Potency was 13.1 µM (active) in assay [1] and 23.3 µM (active) in [7]. Also, the Potency result in assay [2], in [5], in [6], in assay [12], in assay [13] and in assay [9] was “inactive” in each case. In addition, the result in assay [4], in assay [14], in assay [8], in assay [15], in assay [10] and in assay [16] was inactive. Moreover, the compound was called inactive in assay [17].

With `O=C1N=C(O)CN1/N=C/c1ccc(-c2ccc([N+](=O)[O-])cc2)o1`, the Potency result in [1], in assay [2], in assay [3], in assay [5], in [6] and in assay [12] was “inactive” in each case. In addition, the Potency result in assay [7], in assay [13] and in assay [9] was “inactive” each time. Further, the result in [14], in assay [8], in assay [10], in assay [11], in assay [18] and in [16] was inactive. Further, the result in [17] was inactive.

Regarding `C[C@](N)(Cc1ccc(O)cc1)C(=O)O`, the activity change, negative = cytotoxic in [1] was 6.85% [at 5.01 µM]; in assay [2] it was -3.72% [at 5.01 µM]; in assay [4], 9.36% [at 5.01 µM]; in assay [6], 8.57% [at 5.01 µM]; in assay [12], -10.9% [at 5.01 µM]; in [15], 0% [at 5.01 µM]. Also, the activity change, negative = cytotoxic was 10.4% [at 5.01 µM] in assay [9]; 0.623% [at 5.01 µM] in assay [10]; 0% [at 5.01 µM] in assay [11]; 17.6% [at 5.01 µM] in assay [18]; 11.7% [at 5.03 µM] in [17]. Also, the Potency result in assay [7] is “inactive”. The activity change, negative = cytotoxicity in [13] was 15.9% [at 5.01 µM]; in assay [8], 3.67% [at 5.01 µM]. Further, in [14], the activity, negative = cytotoxic is -2.45% [at 5.01 µM].

For `O=C(O)CN1C(=O)c2cccc3cccc(c23)C1=O`, the Potency is 2.93 µM (active) in assay [1]; 26.1 µM (active) in assay [5]; 16.5 µM (active) in assay [6]; 18.5 µM (active) in assay [12]; 3.29 µM (active) in assay [7]; 20.8 µM (active) in [13]. Besides, the Potency in assay [9] was 3.69 µM (active). Further, the result in assay [4], in assay [14], in assay [8], in assay [15], in [18] and in [17] was inactive.

Take `O=c1cc[nH]c(=S)[nH]1`: the Potency in assay [1] was 2.93 µM (active); in assay [7], 9.27 µM (active). In addition, the Potency result in [2], in assay [5], in assay [6], in assay [12], in assay [13] and in assay [9] was “inactive” throughout. Further, the result in assay [4], in [8], in [15], in assay [10], in assay [11] and in assay [18] was inactive. Besides, the outcome in assay [17] was inactive.

On to `NC1[C@H]2CN(c3nc4c(cc3F)c(=O)c(C(=O)O)cn4-c3ccc(F)cc3F)C[C@@H]12` (some centres not stated), for which, in [19], the Potency was 24.1 µM (active).

On to `N[C@H](C(=O)O)c1ccc(O)cc1`, for which, in assay [19], the Potency result was “inactive”.

In the case of `Cc1cc(C(C#N)c2ccc(Cl)cc2)c(Cl)cc1NC(=O)c1cc(I)cc(I)c1O` (configuration not stated), in assay [19], the Potency was 7.64 µM (active) and 13.9 µM (active).

On to `NC(=O)c1ncn([C@@H]2O[C@H](CO)[C@@H](O)[C@H]2O)n1`, for which the Potency entry in assay [20] was “inactive”.

As to `COC(=O)C1=C(C)NC(C)=C(C(=O)OC)C1c1ccccc1[N+](=O)[O-]`, in assay [20], the Potency is 12.6 µM (active).

Consider `CCCCC/C(C=O)=C\c1ccccc1`, for which the Potency is 9.27 µM (active) in assay [1]; 26.1 µM (active) in [2]; 5.22 µM (active) in [3]; 14.7 µM (active) in assay [12]; 6.57 µM (active) in assay [7]. The call in assay [4], in [14] and in assay [8] was inactive. The Potency result in assay [5], in [6], in assay [13] and in assay [9] was “inactive” throughout.

Turning to `CCN(CC)CCNC(=O)c1cc(Cl)c(N)cc1OC`, the Potency result in [1], in assay [2], in [5], in [12], in assay [13] and in assay [9] was “inactive” in each case. For the same compound, the call in [4], in [14], in assay [8], in assay [15], in assay [10] and in assay [11] was inactive. Further, the compound was called inactive in assay [18], in assay [16] and in [17].
